The panel holds about 83,000 compounds, 20% with a hit somewhere; the sample as a whole holds those more often.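 How to read the values: 0–100, growth inhibition (40 = 60% inhibited); 0, no net growth; -100 to 0, cell death (-40 = 40% of starting cells died; -100 = all dead).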 A number with no mark means an inactive call. Active and inactive are the calls of the source. Rule for the calls: active = growth percent below 10; inactive = the rest.
tested on: HL-60(TB) leukemia; assay: NCI-60 one-dose screen, 48 h (100 = growth as untreated, 0 = no growth, -100 = all killed); details: 10 µM unless noted

Row | SMILES | growth
1 | COc1ccc(Nc2ncccc2NC(=O)c2cn(Cc3cccc(Oc4ccccc4)c3)nn2)cc1 | 95.9%
2 | CN1CCN(CC#CCOC(=O)CNC(=O)[C@]23CCC(C)(C)C[C@H]2C2=CC[C@@H]4[C@@]5(C)CC[C@H](O)C(C)(C)[C@@H]5CC[C@@]4(C)[C@]2(C)CC3)CC1 | 49.7%
3 | O=C1O[C@@H](c2ccccc2Cl)[C@@H]2c3cc4c(cc3CCN12)OCO4 | 92.1%
4 | N=C(N)c1ccc(-c2ccc(-c3cc(Cl)cc(Cl)c3)o2)nc1 | -74.7% (active)
5 | CCC(=O)Oc1cc(Cl)c(Cl)cc1Cl | 106%
6 | CCOC(=O)CNP(=O)(OC[C@@H](Cc1ccccc1)NC(=O)c1cc2ccccc2s1)Oc1ccccc1 (stereo not given in full) | 79.4%
7 | COc1ccc(Cn2c(Br)c3c(c2Br)-c2nc(N)sc2CC3)cc1 | -16% (active)
8 | COc1ccc(-c2ccc(-c3ccc(C(=N)N)cn3)s2)cc1Cl | -55.3% (active)
9 | Cc1ccc(Cc2cnc(NC(=O)/C=C/c3cccc(C)c3)s2)cc1 | -15.4% (active)
10 | Cc1cnc(/C=N\NC(N)=S)c2cccc(N)c12 | -29.7% (active)
11 | Cc1nc2cccc(NCc3ccc(C(=O)NO)cc3)c2c(=O)n1-c1ccccc1 | 27.2%
12 | C[C@@H]1C[C@@H]([C@@H](CC2CC(=O)NC(=O)C2)OC(=O)CC(=O)c2ccccc2)C(=O)[C@@H](C)C1 | 13%
13 | COc1cccc(/C=C2\COc3ccc(O)c(O)c3C2=O)c1 | -20% (active)
14 | Cn1c(=O)c2[nH]c(C(O)C(O)C(O)C(O)CO)nc2n(C)c1=O (stereo not given) | 100%
15 | COc1ccc2nc(NC(=O)c3cccnc3Nc3cc(OC)c(OC)c(OC)c3)sc2c1 | 51.8%
16 | N#CC1=C(N)Oc2c(ccc3cccnc23)C1c1ccccc1 (stereo not given) | 13.3%
17 | COc1ccc(C(=O)Nc2nc(-c3ccc(Cl)cc3)cs2)cc1 | 105%
18 | O=C1c2ccccc2C(=O)N1c1ccccc1 | 111%
19 | O=C1C=CC2(O)OC(c3ccccc3)CC(=O)C2=C1O (stereo not given) | 50.5%
20 | Nc1c(CNCc2nnn(Cc3ccccc3)c2N)nnn1Cc1ccccc1 | 103%

Row | SMILES | growth
21 | CCCCCCCC/C=C\CCCCCCCCOc1ccccc1CC(=O)NCC[N+]1(C)CCCC1 | 2.25% (active)
22 | c1cc[c]([Bi]([c]2ccccc2)[c]2ccccc2)cc1 | 96.6%
23 | CCC[S@@](=O)c1ccc2nc(NC(=O)OC)[nH]c2c1 | 56.6%
24 | C[C@@H](Oc1ccc(C(=O)NS(=O)(=O)C(C)(C)C)cc1C(F)(F)F)c1ccc(Oc2ccccc2)cn1 | 15.8%
25 | O=C(C[P+](c1ccccc1)(c1ccccc1)c1ccccc1)c1ccccc1 | 93.1%
26 | O=C1NC(=O)C(c2ccccc2)(c2ccccc2)N1Cc1cn(-c2c3ccccc3nc3ccccc23)nn1 | 73.3%
27 | CC(C)(C)c1cc(C(C)(C)c2ccccc2)cc(Cc2cc(C(C)(C)c3ccccc3)cc(C(C)(C)C)c2O)c1O | 112%
28 | O=C1OCC2=C1C(c1cccc(F)c1)c1cc3c(cc1N2CCO)OCO3 (stereo not given) | -28.9% (active)
29 | CS(=O)(=O)Nc1cccc(-c2cc(-c3ccccc3Cl)c(C#N)c(N)n2)c1 | 8.6% (active)
30 | O=S(=O)(NCCCNc1cc(-c2c(-c3cccc(O)c3)nc3sccn23)ccn1)c1cccc2ccccc12 | 41.3%
31 | O=C(Nc1nc(-c2ccccc2)cs1)c1cc(-c2ccc(Br)cc2)nc2ccccc12 | 31.5%
32 | Cc1cc(N2CCN(CC(=O)Nc3ccc4c(ccn4C)c3)CC2)nc(N2CCCCCC2)n1 | 74.7%
33 | CCOc1ccccc1-n1c(CN2CCN(C(=O)COc3ccc(CNCCCCCCN4C5CCCC4CC(OC(=O)Nc4cc(C)ccc4OC)C5)cc3)CC2)nc2ccccc2c1=O (stereo not given) | -76% (active)
34 | Cc1cc(N/C=c2\sc3ncnn3c2=O)no1 | 111%
35 | Nc1nc(-c2ccccc2Cl)cc(-c2ccc(Cl)cc2Cl)n1 | 51.4%
36 | CC(CN)[C@@H]1CC[C@]2(CO)CC[C@]3(C)[C@H](CC[C@@H]4[C@@]5(C)CCC(N)C(C)(C)[C@@H]5CC[C@]43C)[C@@H]12 (stereo not given in full) | 31.5%
37 | O=C(N=Nc1c(O)[nH]c2ccccc12)Nc1ccccc1Cl | 78.3%
38 | O=c1cc(-c2ccccc2)nc(SCc2nc3cc(Cl)c(Cl)cc3[nH]2)[nH]1 | 101%
39 | CCCCN(CCCC)c1ccc(C(=N)c2ccc(N(C)C)cc2)cc1 | -55.1% (active)
40 | C=C(C)[C@@H]1CC[C@]2(C(N)=O)CC[C@]3(C)[C@H](CC[C@@H]4[C@@]5(C)C/C(=C/c6cccnc6)[C@H](O)C(C)(C)[C@@H]5CC[C@]43C)[C@@H]12 | 0.0883% [100 µM] (active)

— PubChem BioAssay (NCI)
